Insulin prom up – MIN6 insulin promoter up-regulation. MIN6 insulin promoter-GFP reporter, high-content imaging; stronger effect = higher value. 0.3% of 190,000 active. z-score at 5 µM;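 active means z-score above 3 at 5 µM with at least 500 cells counted in the well; inconclusive means wells under 500 cells, flagged as cytotoxic or low count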
ROMK mod – human ROMK K+ channel modulation, primary screen | Tet-inducible ROMK, thallium flux fluorescence; actives lie on both sides | 2% of 130,000 active | AID 1918 | P48048 | B-score at 10 µM;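 active means signal ratio slope over the read window, or its plate-corrected B-score, at least 3 SD from the plate mean, either direction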;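 further: B-score of the F/F0 ratio slope over 7 to 12 s after thallium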
L major viab – reduces viability of Leishmania major promastigotes. resazurin fluorescence viability. inhibition, % at 10 µM. 9% of 200,000 active; in the data active means inhibition above about 50%;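 further: promastigotes grown with compound for 44 hours at 28 °C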
INS promoter inh – TRM-6 insulin promoter activity inhibition | inhibition, % at 2 µM | TRM-6 cells (human fetal islet line), insulin promoter-eGFP reporter, imaging; reporter expression induced with tamoxifen | 0.9% of 130,000 active;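 active means inhibition above the mean plus 3 SD, with well images judged a real hit on visual review, cut at about 60% in these data, passing the limit was not always enough; inconclusive means inhibition over the cutoff but images rejected on review; inactive means inhibition not above the cutoff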
KCC2 mod – modulators of human KCC2 chloride dependent transport. Q9H2X9. KCC2 cells, thallium flux FluoZin-2 fluorescence. B-score of Tl+ flux slope (higher = more flux/activation; lower = inhibition) at 10 µM. 2.2% of 190,000 active. AID 1456;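 active means thallium flux slope and its plate-corrected score both differing from the plate sample mean at a set confidence after two filtering rounds, in either direction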;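 further: slope of fluorescence scaled to starting intensity during 10 to 20 s after thallium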
Target sequence (Q9H2X9 whole entry, looked up): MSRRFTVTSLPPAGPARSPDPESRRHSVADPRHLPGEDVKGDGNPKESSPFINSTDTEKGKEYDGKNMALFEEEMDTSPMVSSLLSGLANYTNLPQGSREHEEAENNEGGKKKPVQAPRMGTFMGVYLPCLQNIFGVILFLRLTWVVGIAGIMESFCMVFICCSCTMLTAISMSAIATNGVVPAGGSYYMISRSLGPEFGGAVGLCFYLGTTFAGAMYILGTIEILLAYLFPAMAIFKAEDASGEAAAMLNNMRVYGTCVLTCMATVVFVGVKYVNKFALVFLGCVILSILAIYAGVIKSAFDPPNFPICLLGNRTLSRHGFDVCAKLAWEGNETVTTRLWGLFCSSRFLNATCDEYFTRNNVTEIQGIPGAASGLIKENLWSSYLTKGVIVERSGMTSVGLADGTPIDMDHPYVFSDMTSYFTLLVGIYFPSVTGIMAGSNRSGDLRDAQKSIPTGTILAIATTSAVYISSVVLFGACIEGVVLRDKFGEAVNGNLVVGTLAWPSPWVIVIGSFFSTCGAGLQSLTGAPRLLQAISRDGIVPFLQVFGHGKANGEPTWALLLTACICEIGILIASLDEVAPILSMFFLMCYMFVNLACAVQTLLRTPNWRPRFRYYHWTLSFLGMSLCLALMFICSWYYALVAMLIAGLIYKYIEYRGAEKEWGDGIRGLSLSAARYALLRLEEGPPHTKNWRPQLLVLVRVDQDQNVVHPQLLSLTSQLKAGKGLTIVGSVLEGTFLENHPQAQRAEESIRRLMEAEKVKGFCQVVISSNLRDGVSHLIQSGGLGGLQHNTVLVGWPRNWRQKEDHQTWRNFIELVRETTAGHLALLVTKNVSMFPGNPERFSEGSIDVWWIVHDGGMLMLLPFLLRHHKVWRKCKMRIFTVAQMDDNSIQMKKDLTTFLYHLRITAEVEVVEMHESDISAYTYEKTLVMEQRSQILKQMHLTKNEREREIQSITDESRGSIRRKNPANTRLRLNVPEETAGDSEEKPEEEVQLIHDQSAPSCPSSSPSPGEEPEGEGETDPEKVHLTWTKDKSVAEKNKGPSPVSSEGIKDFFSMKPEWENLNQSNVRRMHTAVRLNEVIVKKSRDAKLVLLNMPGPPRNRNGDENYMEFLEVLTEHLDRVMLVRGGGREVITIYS
WT yeast gro inh – growth inhibition of WT yeast, mitochondrial fusion screen | mitochondrial fusion phenotypic screen, WT strain | inhibition, % at 10 µM | 2.1% of 190,000 active | AID 1362; in the data active means inhibition above about 58%; tested in S. cerevisiae
The depositor's hits bear a star; i = inactive; ? = inconclusive; / = not tested or not shown. Shown are actives, neighbours in structure and some others; about 12% of the full set was active somewhere.

SMILES	Insulin prom up	ROMK mod	L major viab	INS promoter inh	KCC2 mod	WT yeast gro inh
COC(=O)[C@@H]1CCCN1Cc1nc(Cc2ccccc2F)no1	0.48	/	6	-40	1.2	3
O=[N+]([O-])C1=CC=C2C(=NC3(CCCCC3)N2O)C1=NCCc1ccccc1	-1	/	75*	53	0.28	20
CC(C(=O)Nc1ccccc1Br)c1ccc([N+](=O)[O-])cc1 (stereo not drawn)	1.4	/	-3	/	-0.81	-5
O=C1CCc2cc(S(=O)(=O)N3CCN(Cc4ccc5c(c4)OCO5)CC3)ccc2N1	-1.6	-1.4	-1	/	-0.09	-16
Cc1cccc(NC(=O)c2ccc([N+](=O)[O-])o2)n1	1.3	/	96*	/	-0.62	4
C=C(C)c1cccc(C(C)(C)NC(=O)Nc2cc(C)ccc2OC)c1	-0.58	/	52*	-20	0.69	-3
Cc1nnc(-c2cnn(-c3ccccc3)c2N)n1Cc1ccccc1	/	/	-3	14	0.85	40
COc1ccccc1NC(=O)c1ccc(-c2ccccc2[N+](=O)[O-])o1	/	-0.065	11	36	0.026	-28
Cc1ccc(C(=O)NCCNS(C)(=O)=O)cc1	1.7	-0.34	-1	-21	-0.024	-5
CCOCCCNCc1c(Cl)cccc1Cl	0.4	/	2	13	0.64	5
O=[N+]([O-])c1ccc(C=Nc2ccc(Cl)c([N+](=O)[O-])c2)s1	-0.82	-0.57	100*	/	0.33	14
Cc1nn(C(C)C(=O)NCC2CCCO2)c(C)c1[N+](=O)[O-] (stereo not drawn)	0.18	/	-7	/	0.76	-29
C(#Cc1ccc(C#CCN2CCCC2)cc1)CN1CCCC1	-0.17	/	92*	/	/	-3
CC(=O)c1c(C(C)=O)c(C)n(-c2cccc([N+](=O)[O-])c2)c1C	0.41	-0.65	29	-18	0.042	-2
O=C(Nc1ncc([N+](=O)[O-])s1)c1cccc([N+](=O)[O-])c1	-0.89	/	/	/	/	/
COc1ccc2[nH]c(C(=O)Nc3cccc(C)n3)cc2c1	0.54	/	/	/	-0.35	/
CCC(=O)c1ccc(OCC(O)CN2CCCCC2)cc1 (stereo not drawn)	/	/	66*	61	0.78	7
Cc1ccc2c(c1)C1CCCC3C1N2CC(=O)N3Cc1ccccc1 (stereo not drawn)	-1.3	-0.057	3	-26	/	26
N=C(N)N1CCN(Cc2ccccc2)CC1	-0.7	1.8	-3	/	1.5	7
O=[n+]1c2c(n([O-])c3cc(F)c(N4CCCC4)cc31)CCC2	/	/	14	-11	i	/
Cc1cc(C)c(NC(=O)CN)c(C)c1	-0.25	-0.093	-1	-59	1.2	-1
CCN(CC)CCn1c(SCC(=O)NCc2ccccc2)nc2c(sc3ccccc32)c1=O	/	-0.25	-2	-100	1.2	1
COc1ccc2oc(=O)c(-c3nc4ccccc4o3)cc2c1	-0.16	/	98*	-32	-1.2	-4
Cc1cccnc1NC(=O)C1CCCN(S(=O)(=O)c2ccc3c(c2)oc(=O)n3C)C1 (stereo not drawn)	-0.79	/	-3	/	/	7
O=C(C1CCN(C2CCN(C/C(Cl)=C/c3ccccc3)CC2)CC1)N1CCOCC1	0.37	/	97*	/	/	8
SMILES	Insulin prom up	ROMK mod	L major viab	INS promoter inh	KCC2 mod	WT yeast gro inh
CCOC(=O)c1c(C)nc2c(c1-c1ccccc1)C(=O)CCC2	/	/	-2	21	/	-13
COc1ccc(N(C(=O)CSCC(=O)Nc2cc(C)on2)C(C(=O)NC2CCCCC2)c2ccc(O)c(O)c2)cc1 (stereo not drawn)	-2	-1	0	29	-0.22	-9
COc1ccc(OC)c(C(=O)Cn2c3[n+](c4ccc(C(F)(F)F)cc42)CCCCC3)c1	-0.53	/	99*	24	1.9	7
COc1ccc(CN2CCN(C(=O)c3cccs3)CC2)c(OC)c1OC	1.5	-0.28	95*	/	-0.36	-1
COc1ccc(S(=O)(=O)Cc2ccc(C(=O)N3CCN(c4ccc(Cl)cc4)CC3)o2)cc1	-0.73	/	45	/	/	40
COc1ccc(C2=NN(C(=O)CN3CCCCC3)C(c3ccc(C)cc3)C2)cc1 (stereo not drawn)	-0.12	0.45	73*	/	-0.53	9
CCOC(=O)CNC(=O)c1cn(CC)c(=O)c2cc(OC)c(OC)cc12	1.1	/	-7	/	0.062	-10
CC(=O)c1ccc(NC(=S)NCCc2ccccn2)cc1	0.67	0.46	71*	32	1.4	-17
C/C(=N\NC(=O)CCCNc1ccc(C)cc1)c1ccccn1	-0.72	0.055	98*	64*	-1.5	48
CCN(CC)c1ccc(/C=N/NC(=O)c2cccc(S(=O)(=O)Nc3ccccc3OC)c2)c(O)c1	?	0.52	100*	56	-0.031	39
O=C1c2ccccc2C(Nc2ccc(Cl)cn2)N1Cc1ccccc1 (stereo not drawn)	-0.89	/	25	/	-2.4	71*
CCCC(CCC)C(=O)Oc1cc(C)[nH]c(=O)c1[N+](=O)[O-]	-1.2	/	0	23	2.8	8
COc1ccc(Cl)cc1NC(=O)CN1c2ccccc2CC1C (stereo not drawn)	-0.87	-0.072	-6	-45	-2.1	32
CCN(CC)c1ccc(NC(=O)CCNC(=O)c2ccco2)cc1	-0.5	0.47	90*	-27	0.48	-14
Cc1cccc(NC(=O)c2ccc(C3SCC(=O)N3CCc3ccccc3)cc2)c1 (stereo not drawn)	-0.05	/	96*	-23	-0.079	26
CCOC(=O)CN1C(=O)S/C(=C/c2cc(C)n(C)c2C)C1=O	/	/	6	-2	-0.73	/
COc1ccc(C2NC(c3ccc(OC)cc3)C(c3ccccc3)C(=O)C2c2ccccc2)cc1 (stereo not drawn)	-1.5	0.28	98*	-21	-1.1	5
O=C(/C=C/c1ccc(Br)o1)NC(c1ccccc1)c1ccccc1	0.26	/	11	/	0.72	63*
CCCNCc1cc(OC)c(OCC(=O)NCCc2ccccc2)cc1Br	0.21	-0.71	55*	-8	-1.7	-12
COc1cccc(-c2csc(N3CCN(C(=S)Nc4ccc(Cl)cc4)CC3)n2)c1	-0.47	/	79*	/	-0.46	43
Cc1ccc2[nH]c(=O)c(CN(CC3CCCO3)S(=O)(=O)c3cccc4nsnc34)cc2c1 (stereo not drawn)	-1.4	-1.6	13	43	/	-17
CCOC(=O)N(C)c1ccc(C(O)(C(F)(F)F)C(F)(F)F)cc1	-0.05	0.65	100*	13	0.37	22
CCNC(=S)NNC(=O)c1ccccn1	0.48	-0.014	0	36	0.068	13

From PubChem
